From PubChem BioAssay
BAZ2B block = qHTS Assay for Inhibitors of BAZ2B. AID 504333, 2011. Bromodomain adjacent to zinc finger domain protein 2B (Homo sapiens), Q9UIF8. hit rate 4.4% among 360,000. AlphaScreen BAZ2B-H3K14Ac peptide displacement. Potency, µM (titrated, usually from 114 µM), without a hit: at the highest dose activity change, negative = inhibition, hits mostly inhibitors; note: % is set by controls: 0 for no effect and ±100 for the full control effect; nearly all actives have a fitted effect of over 60% in size
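AlphaScreen luminescence quantifies BAZ2B engagement of H3K14Ac peptide; the protein and biotinylated peptide are both at 50 nM final, buffer PBS pH 7.4 with 0.01% Tween-20, all steps at room temperature.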
HP1b chromo inh = HTS for Inhibitors of HP1-beta Chromodomain Interactions with Methylated Histone Tails | AlphaScreen HP1-beta / biotin-H3K9me3 peptide binding | Chromobox protein homolog 1 (Homo sapiens), P83916 | Potency, µM (titrated, usually from 114 µM), without a hit: at the top dose activity change, negative = inhibition, hits mostly inhibitors | hit rate 0.56% among 390,000 | AID 540317, 2011; note: nearly all actives have a fitted effect of over 70% in size
Target sequence (P83916 whole entry, looked up): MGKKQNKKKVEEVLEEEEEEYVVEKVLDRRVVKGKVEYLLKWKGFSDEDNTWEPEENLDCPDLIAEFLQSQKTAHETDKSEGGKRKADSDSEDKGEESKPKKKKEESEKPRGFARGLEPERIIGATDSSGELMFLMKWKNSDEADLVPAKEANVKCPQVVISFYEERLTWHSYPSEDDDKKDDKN
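Compound inhibition of the preformed complex between 50 nM HP1-beta and 50 nM biotinylated H3K9me3 peptide was read by AlphaScreen. Buffer was PBS pH 7.4 with 0.01% Tween-20. Incubations ran 30 min at room temperature, with 10 ug/mL donor/acceptor beads.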
G9a inh = qHTS Assay for Inhibitors of Histone Lysine Methyltransferase G9a; Histone-lysine N-methyltransferase EHMT2 (Homo sapiens), Q96KQ7; G9a H3K9 monomethylation, AlphaScreen, 2 h; Potency, µM (highest dose often 102 µM), without a hit: at the highest dose activity, negative = inhibition, most hits filed as inhibitors; hit rate 8.8% among 350,000; note: % is set by controls: 0 for no effect and ±100 for the full control effect; nearly all actives have a fitted effect of over 75% in size
Target sequence (Q96KQ7 913-1193 limits assumed): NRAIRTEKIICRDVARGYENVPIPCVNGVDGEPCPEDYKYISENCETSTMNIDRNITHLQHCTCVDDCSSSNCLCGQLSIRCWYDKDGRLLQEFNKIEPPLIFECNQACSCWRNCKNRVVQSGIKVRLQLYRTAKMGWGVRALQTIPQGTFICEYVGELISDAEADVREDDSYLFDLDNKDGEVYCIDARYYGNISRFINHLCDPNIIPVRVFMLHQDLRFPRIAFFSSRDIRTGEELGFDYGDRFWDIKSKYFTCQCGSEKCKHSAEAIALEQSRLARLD
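Signal arises when biotinylated H3K9 peptide, once monomethylated, bridges streptavidin donor and antibody-captured acceptor beads. Enzyme at 20 nM was preincubated 15 min with test compounds; peptide 500 nM and SAM 20 uM then reacted for 2 h.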
L3MBTL1 inh = qHTS Assay for the Inhibitors of L3MBTL1; AlphaScreen L3MBTL1–H3K9me1 peptide binding; Potency, µM (highest dose often 57.1 µM), inactives show top-dose activity, negative = inhibition, most hits filed as inhibitors; hit rate 0.66% among 230,000; AID 485360, 2010; note: % is set by controls: 0 for no effect and ±100 for the full control effect; nearly all actives have a fitted effect of over 60% in size
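L3MBTL1 (50 nM) pre-complexed 30 min with biotinylated H3(1-15)K9me1 peptide (75 nM), then compounds added for 30 min at room temperature; AlphaScreen streptavidin donor/nickel chelate acceptor beads (10 ug/mL final) read after 30 min dark incubation.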
Sfp inh = qHTS Assay for Inhibitors of Bacillus subtilis Sfp phosphopantetheinyl transferase (PPTase); 4'-phosphopantetheinyl transferase ffp (Bacillus subtilis), Q9F4F7; Biochemical Sfp PPTase activity, qHTS; Potency, µM, for the others: largest response in the series, negative = inhibition, actives largely listed as inhibitors; hit rate 3.5% among 310,000; AID 1490, 2009;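 note: the enzyme is Sfp with the accession as filed and its product quenches rhodamine fluorescence; 0% = enzyme reaction without inhibitor and -100% = no enzyme wells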
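Reaction rates are the 30-min fluorescence difference (ex 525, em 598 nm) in wells containing 15 nM Sfp, 5 uM rhodamine-CoA and 12.5 uM BHQ-2-YbbR at pH 7.6 with 10 mM MgCl2.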
JMJD2A Tudor inh = qHTS Assay for Inhibitors of JMJD2A-Tudor Domain; Potency, µM (top dose mostly 114 µM), inactives show at the top dose activity change, negative = inhibition, usual class: inhibitors; hit rate 4.4% among 390,000; AlphaScreen JMJD2A-Tudor / H3K4me3 peptide binding; AID 504339, 2011; Lysine-specific demethylase 4A (Homo sapiens), O75164; note: % is set by controls: 0 for no effect and ±100 for the full control effect; nearly all actives have a fitted effect of over 50% in size
Starred values were filed as active, the others as inactive; u = inconclusive; x = not tested or not shown; [ ] = another dose, or the depositor's remark. The list is not random: actives were taken first. Their share in the collection is about 12%. Calls come from the whole dose curve; as a rule, active = well fitted curve in the direction sought with a large enough effect; inconclusive = small, poorly fitted or top-dose-only effect, or another doubt; inactive = no such curve, though single readings can be large; an effect the other way counts as inactive or inconclusive. Potency is the fitted concentration of half-maximal effect.

SMILES | BAZ2B block | HP1b chromo inh | G9a inh | L3MBTL1 inh | Sfp inh | JMJD2A Tudor inh
CC1(C)CC(=O)C2=C(C1)c1c(ccc3ccccc13)NC2c1ccc(C(=O)O)cc1 (configuration not stated) | -3% | 28% | -11% | x | 5% | 1%
OCC[C@@H]1C[C@H](O)[C@@H](O)[C@@]2(CCc3ccccc3CO2)O1 | -6% | 28% | 45µM* | -1% | -10% | -10%
Cc1ccc(CSCc2ccc(C(=O)NCCc3ccc(Cl)cc3)o2)cc1 | 15% | 26% | 11%[59 µM] | x | x | -11%
N#Cc1c(SCC(=O)Nc2nc3ccc(Br)cc3s2)sc2c(O)cc(=O)[nH]c12 | 20µM* | 22µM* | 40µM* | x | -8% | 25µM*
Cc1ccc(NC(=O)NC2CCCCC2)cc1Cl | -3% | 19% | 22%[12.7 µM] | 1%[11.4 µM] | 22% | -4%
Cc1c(C(=O)N2CCN(S(=O)(=O)c3cccs3)CC2)oc2ccc(F)cc12 | x | 47% | x | -7% | x | -14%
COc1ccc(-c2noc3c2-c2nc(-c4ccccc4F)sc2CC3)cc1 | -7% | 33% | 22µM* | 1% | -21% | -6%
CCN(CC)c1ccc(NC(=O)CC2Oc3ccccc3NC2=O)c(C)c1 (configuration not stated) | 10% | 33% | 10µM* | x | u | -11%
COc1ccc(-c2noc3c2-c2nc(-c4c(F)cccc4F)sc2CC3)cc1 | -23% | 15% | 32µM* | 4% | -16% | -17%
COc1ccccc1N(CC(=O)NCc1ccco1)S(=O)(=O)c1ccc(C)cc1 | 45µM* | 45µM* | 32µM* | x | 56µM* | 35µM*
Cc1ccc2sc(NNC(=O)C3COc4ccccc4O3)nc2c1C (configuration not stated) | u | -8% | 32µM* | -19% | u | u
COC(=O)C1CCN(C2=C(NS(=O)(=O)c3ccc(Cl)cc3)C(=O)c3ccccc3C2=O)CC1 | 11µM* | u | -175%[59 µM] | u | -15% | u
COc1ccccc1NC(=O)Cn1c(=O)n(Cc2ccccc2)c(=O)c2c1c1cc(C)ccc1n2C | -12% | 28% | -3%[59 µM] | x | x | 3%
COc1ccc(C(=O)CSc2nnc(CCc3ccccc3)n2-c2ccccc2)cc1 | -1% | 17% | 40µM* | -1% | -18% | 56µM*
Cc1ccc(C)c(/C=N/Nc2nc3ccccc3c(=O)n2O)c1 | 1% | -13% | 28µM* | x | 25µM* | -11%
Cc1ccc(S(=O)(=O)n2ccc3c(OCCOCCSCC(NC(=O)OC(C)(C)C)C(=O)O)cccc32)cc1 (configuration not stated) | 50µM* | -8% | -9%[12.7 µM] | x | 3% | -33%
CCN(CC)c1ccc(NC(=O)C2CCCC2)cc1 | u | -19% | 45µM* | -15% | -2% | u
Cc1ccc(C)c(N2CN(Cc3ccco3)CNC2=S)c1 | 3% | 9% | 18%[59 µM] | -2% | 18% | -24%
O=C(C1CC1)N1CCN(c2ccc(O)cc2)CC1 | -2% | u | 25µM* | x | u | 79µM*
CC1=C(C(=O)N2CCCCC2)C(c2cccc(Cl)c2)n2c(nc3ccccc32)N1 (configuration not stated) | 2% | 10% | -37%[59 µM] | x | x | -14%
CCc1ccccc1NC(=O)Cn1c(=O)n(CC(=O)NCCc2ccccc2)c(=O)c2ccccc21 | -5% | 17% | -26%[59 µM] | x | x | -4%
Cc1ccc2oc(C(=O)Nc3nc(-c4ccc(F)cc4)ns3)c(C)c2c1 | -7% | 31% | -3%[59 µM] | x | x | -12%
CC(=O)N1CCN(c2ccccc2NC(=O)c2ccc(-c3cccc([N+](=O)[O-])c3)o2)CC1 | -29% | 25% | u | -10%[11.4 µM] | -6% | -20%
CCOc1ccc(NC(=O)c2cnn3c2NC(c2cccc(OC)c2)=CC3c2ccccc2)cc1 (configuration not stated) | -7% | 27% | -4%[59 µM] | x | x | -14%
Nc1cc(=O)[nH]c(=S)n1-c1ccccc1 | 7% | 10% | u | x | u | -19%
SMILES | BAZ2B block | HP1b chromo inh | G9a inh | L3MBTL1 inh | Sfp inh | JMJD2A Tudor inh
COc1ccc(-c2nnc3n2N=C(c2ccc(OC)c(OC)c2)CS3)cc1 | x | x | x | x | -14% | -15%
Nc1cccc2c(O)cc(S(=O)(=O)O)cc12 | x | 10µM* | x | x | x | 10µM*
COC(=O)C1=C(C)NC(C)=C(C(=O)OC)C1c1ccc(-c2cc(Cl)ccc2Cl)o1 | -5% | 53% | 18µM* | -3% | u | -12%
CC1CC(C)CN(Cc2nc(N)nc(Nc3ccccc3)n2)C1 (configuration not stated) | u | 22% | x | -4% | 21% | u
COc1ccc(/C=C2\SC(=S)N(NC(=O)c3ccncc3)C2=O)cc1OC | u | x | x | 3% | -9% | x
O=C(COc1cccc2cccnc12)N/N=C/c1cccn1-c1ccc(F)cc1 | 28µM* | u | 35µM* | -22% | -24% | 20µM*
S=c1[nH]nc(CCSCc2ccccc2)n1-c1ccccc1 | u | 11% | 3.5µM* | -12% | -9% | 40µM*
Cc1ccc(C(CC(=O)Nc2cc(C)cc(C)c2)N2Cc3ccccc3C2=O)cc1 (configuration not stated) | -39% | 13% | u | x | x | -18%
COc1cc(C(=O)Nc2nnc(S(=O)(=O)N(C)c3ccccc3)s2)cc(OC)c1OC | -18% | 24% | 2%[59 µM] | x | x | -4%
Cc1cccc(OCC(=O)Nc2ccc(N3CCN(C(=O)c4ccco4)CC3)cc2)c1 | -38% | 0% | 79µM* | u | -4% | -33%
CCN(CC)C1CC(=O)N(c2cccc(Cl)c2)C1=O (configuration not stated) | -5% | 31% | 8.9µM* | 3% | -2% | -7%
N#Cc1ccc(Cl)cc1NC(=O)CNc1cccc(S(=O)(=O)N2CCCC2)c1 | 3% | 40% | 45µM* | 5% | x | -3%
O=C(OCCNC(=O)c1cc2ccccc2oc1=O)c1cccnc1 | -8% | 39% | u | -1% | 17% | -1%
CCNc1ccc(Br)cc(C(=O)/C=C/c2ccc(Cl)cc2)c1=O | 10µM* | -35% | 10µM* | -18% | 40µM* | 45µM*
Cc1ccccc1-n1nc(CO)c(C(=O)NCC(c2ccccc2)c2ccccc2)n1 | 12% | 63% | 20%[59 µM] | x | x | 3%
CC(C)C1Nc2c(O)cc(Cl)c([N+](=O)[O-])c2C2C=CCC21 (configuration not stated) | 25µM* | u | 25µM* | -27% | -12% | 40µM*
CCOC(=O)c1ccc(NC(=O)CC2S/C(=N/N=C3/NC(=O)CS3)NC2=O)cc1 (configuration not stated) | -37% | 18% | -7% | x | -36% | u
